In the library only some 10% were active in any assay of this set; here they are far more common.
HP1b chromo inh – HTS for Inhibitors of HP1-beta Chromodomain Interactions with Methylated Histone Tails. Chromobox protein homolog 1 (Homo sapiens), P83916. AlphaScreen HP1-beta / biotin-H3K9me3 peptide binding. Potency, µM (doses to about 114 µM), for inactives: at the top dose activity change, negative = inhibition, usual class: inhibitors. 390,000 compounds, 0.56% hits; further: nearly all actives have a fitted effect of over 70% in size
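AlphaScreen: HP1-beta (50 nM) preformed 30 min with biotin-H3(1-18)K9me3 peptide (50 nM) in PBS pH 7.4, 0.01% Tween-20. Compound added for 30 min at RT, then streptavidin donor/nickel chelate acceptor beads (10 ug/mL) for 30 min.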
JMJD2A Tudor inh – qHTS Assay for Inhibitors of JMJD2A-Tudor Domain. Lysine-specific demethylase 4A (Homo sapiens), O75164. AID 504339, 2011. Potency, µM (series often up to 114 µM), for the others: top-dose activity change, negative = inhibition, usual class: inhibitors. AlphaScreen JMJD2A-Tudor / H3K4me3 peptide binding. 390,000 compounds, 4.4% hits; further: on the % scale 0 is the no-effect control and ±100 the full control effect; nearly all actives have a fitted effect of over 50% in size
Target sequence (O75164 whole entry, looked up, the tested form may be a part): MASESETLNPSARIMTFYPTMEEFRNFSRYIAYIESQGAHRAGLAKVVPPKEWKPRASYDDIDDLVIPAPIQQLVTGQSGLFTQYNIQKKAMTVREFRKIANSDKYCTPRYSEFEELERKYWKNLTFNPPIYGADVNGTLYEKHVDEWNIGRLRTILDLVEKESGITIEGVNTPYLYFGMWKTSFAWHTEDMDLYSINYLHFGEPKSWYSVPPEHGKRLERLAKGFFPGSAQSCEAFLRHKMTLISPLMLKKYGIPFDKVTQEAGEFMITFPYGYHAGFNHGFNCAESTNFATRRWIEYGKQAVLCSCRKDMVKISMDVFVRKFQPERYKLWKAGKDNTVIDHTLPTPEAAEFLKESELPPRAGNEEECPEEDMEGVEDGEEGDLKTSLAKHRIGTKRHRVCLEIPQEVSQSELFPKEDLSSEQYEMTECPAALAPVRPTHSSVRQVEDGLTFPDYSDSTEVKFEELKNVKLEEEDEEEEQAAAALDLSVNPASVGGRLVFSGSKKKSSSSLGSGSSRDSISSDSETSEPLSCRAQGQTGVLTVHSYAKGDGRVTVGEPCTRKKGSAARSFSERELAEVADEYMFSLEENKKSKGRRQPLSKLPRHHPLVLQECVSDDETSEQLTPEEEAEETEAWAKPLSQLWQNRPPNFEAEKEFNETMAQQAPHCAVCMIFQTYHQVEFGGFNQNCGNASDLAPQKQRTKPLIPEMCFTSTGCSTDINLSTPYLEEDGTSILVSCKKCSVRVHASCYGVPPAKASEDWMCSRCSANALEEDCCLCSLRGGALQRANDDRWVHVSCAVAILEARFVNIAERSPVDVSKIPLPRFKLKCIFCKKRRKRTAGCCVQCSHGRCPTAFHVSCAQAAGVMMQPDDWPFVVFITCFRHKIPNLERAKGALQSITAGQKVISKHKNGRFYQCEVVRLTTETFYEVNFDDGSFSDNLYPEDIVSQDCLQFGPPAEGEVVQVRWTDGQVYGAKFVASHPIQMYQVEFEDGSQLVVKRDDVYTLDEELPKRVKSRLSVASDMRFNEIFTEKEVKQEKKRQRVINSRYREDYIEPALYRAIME
G9a inh – qHTS Assay for Inhibitors of Histone Lysine Methyltransferase G9a | 350,000 compounds, 8.8% hits | G9a H3K9 monomethylation, AlphaScreen, 2 h | Histone-lysine N-methyltransferase EHMT2 (Homo sapiens), Q96KQ7 | Potency, µM (doses to about 102 µM), for inactives: top-dose activity, negative = inhibition, hits mostly inhibitors; further: on the % scale 0 is the no-effect control and ±100 the full control effect; nearly all actives have a fitted effect of over 75% in size
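Step 1: enzyme (final 20 nM) with compound, 15 min RT. Step 2: substrate peptide 500 nM and SAM 20 uM, 2 h RT. Step 3: anti-H3K9me1 antibody and AlphaScreen beads, 10 min, then plate read.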
BAZ2B inh – qHTS Assay for Inhibitors of BAZ2B; AlphaScreen BAZ2B-H3K14Ac peptide displacement; Potency, µM (top dose mostly 114 µM), without a hit: at the highest dose activity change, negative = inhibition, usual class: inhibitors; 360,000 compounds, 4.4% hits; further: on the % scale 0 is the no-effect control and ±100 the full control effect; nearly all actives have a fitted effect of over 60% in size
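BAZ2B (50 nM) with biotin-H3(5-23)K14Ac peptide (50 nM) in PBS pH 7.4, 0.01% Tween-20, preformed 30 min, then compound 30 min at room temperature; top concentration 110uM. AlphaScreen streptavidin donor/nickel chelate acceptor beads (10 ug/mL final), 20 min dark, signal read.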
GLS inh – qHTS for Inhibitors of Glutaminase (GLS) | Potency, µM (titrated, usually from 45.5 µM), for the others: at the top dose activity change, negative = inhibition, actives largely listed as inhibitors | 410,000 compounds, 0.21% hits | GLS enzymatic activity, qHTS titration | AID 624170, 2012; further: on the % scale 0 is the no-effect control and ±100 the full control effect
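hKGA in 45 mM KH2PO4 pH 8.2, 0.02% Tween-20 with pin-transferred compounds; 1 mM L-glutamine (stock) plus glutamate oxidase/HRP/Amplex Red coupling added. Fluorescence read initially and after 30 min at RT.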
An asterisk follows results filed as active; ? = inconclusive; . = not tested or not shown; ! = not active in a repeat; [ ] = remark or other dose. The call rests on the fitted dose curve; in most records, active means well fitted curve in the direction sought with a large enough effect; inconclusive means small, poorly fitted or top-dose-only effect, or another doubt; inactive means no such curve, though single readings can be large; an effect the other way counts as inactive or inconclusive. Potency means the concentration at half of the fitted maximal effect.

SMILES | HP1b chromo inh | JMJD2A Tudor inh | G9a inh | BAZ2B inh | GLS inh
CCCCCCCCCOc1ccc2[nH]cc(CCN)c2c1 | . | . | 15.8µM*! | 35.5µM* | .
COc1ccc(NC(c2ccccc2F)P(=O)(Oc2ccccc2)Oc2ccccc2)cc1 (centres undefined) | ? | ? | ? | ? | 9.3%
O=C(N/N=C\C1C(=O)NC(=S)N(c2ccccc2)C1=O)c1ccc(O)cc1 (centres undefined) | 22.4% | 79.4µM* | 8.91µM* | 25.1µM* | 0.0%
C#CCNc1ccncc1S(=O)(=O)NC(=O)NC(C)C | 24.3% | 50.1µM* | ? | -9.0% | 4.8%
Cc1nn(CC(=O)N2CCC3(CC2)OCCO3)c(=O)c2cc3ccccc3n12 | 32.8% | 7.2% | 14.8% | -1.3% | -2.0%
C[C@H](NC(=O)[C@@H](N)Cc1ccc(O)cc1)C(=O)NCC(=O)N(C)[C@@H](Cc1ccccc1)C(=O)NCCO | . | . | 34.6%[59 µM] | . | .
COc1ccc(O)c(CN2CCCC(C(=O)c3ccccc3SC)C2)c1 (centres undefined) | ? | 56.2µM* | . | 50.1µM* | ?
O=C(CSC(=S)N1CCCC1)N/N=C/c1c(O)[nH]c(=S)[nH]c1=O | 33.1% | 56.2µM* | . | . | 15.2%
COc1ccc(OC)c(CC(C)N)c1 (centres undefined) | . | . | . | . | 4.0%[99.4 µM]
CCCCCn1c(NC(=O)c2ccco2)c(C(=O)OCC)c2nc3ccccc3nc21 | ? | ? | 50.1µM* | 6.6% | -9.9%
COc1ccc2[nH]cc(CCN)c2c1 | -30.9% | 50.1µM* | 9.3%[59 µM] | ? | -5.4%
CC(C)CNC(=O)c1c(N)n(Cc2ccco2)c2nc3ccccc3nc12 | 50.2% | -7.2% | 44.7µM* | 21.2% | -7.9%
O=C(CNC(=O)c1ccccc1)NCC(=O)OCC(=O)c1ccc([N+](=O)[O-])cc1 | 36.3% | 13.4% | 8.91µM* | -4.4% | -5.5%
CC(C)OC(=O)c1c(N)n(Cc2ccco2)c2nc3ccccc3nc12 | 67.0% | 11.9% | 3.55µM* | -12.4% | -5.7%
CCCNC(=O)c1c(N)n(Cc2ccco2)c2nc3ccccc3nc12 | 50.2% | 30.6% | ? | 9.0% | 2.0%
C[C@]12CCC3C(CCC4=CC(=O)CC[C@@H]43)C1CCC2O (some centres undefined) | . | . | . | . | -13.7%
C[C@]12CC[C@@H]3c4cc(O)c(O)cc4CC[C@H]3[C@@H]1CC[C@@H]2O | ? | 12.6µM* | 8.91µM* | ? | 8.91µM*
Cc1ccc(/C=C2/C(=O)NC(=O)N(CC3CCCO3)C2=O)s1 (centres undefined) | 38.5% | -9.4% | 12.6µM* | -24.4% | 17.7%
COCCn1c(O)c(/C=N/NC(=O)CSC(=S)N2CCCC2)c(=O)[nH]c1=S | 37.2% | 89.1µM* | -23.3%[59 µM] | -0.8% | 18.3%
COC(=O)c1ccc(Cl)c(NC(=O)CN2CCN(Cc3ccccc3)CC2)c1 | 26.5% | -9.0% | 11.2µM* | 4.1% | -4.6%
Cn1c(O)c(/C=N/NC(=O)c2ccncc2)c(=O)n(C)c1=S | 39.7% | ? | 27.8%[12.7 µM] | ? | 3.9%
O=C1NC(=O)N(c2ccccc2)C(=O)/C1=C/c1ccc2c(c1)Cc1ccccc1-2 | . | . | 6.31µM* | . | .
CCOc1ccccc1-n1c(O)c(C=NCc2ccc3c(c2)OCO3)c(=O)[nH]c1=O | 21.6% | 12.3% | -5.8% | 8.1% | -1.2%
COc1ccc(NC(c2ccccc2)P(=O)(Oc2ccccc2)Oc2ccccc2)cc1 (centres undefined) | 1.9% | ? | 25.1µM* | 25.1µM* | -6.5%
Cc1cccc(N2C(=O)NC(=O)/C(=C\c3cccn3-c3ccc(Cl)cc3)C2=O)c1 | 27.8% | -9.8% | 24.0%[0.501 µM] | 4.5% | -7.9%
SMILES | HP1b chromo inh | JMJD2A Tudor inh | G9a inh | BAZ2B inh | GLS inh
CCCC/C(C)=C/[C@@H](NP(=O)(c1ccccc1)c1ccccc1)c1ccccc1 | 21.7% | -18.9% | 31.6µM* | -37.3% | 10.9%
CCOC(=O)c1c(N)n(CCCOC(=O)c2ccco2)c2nc3ccccc3nc12 | 61.4% | -7.5%[11.4 µM] | -32.1%[12.7 µM] | 1.9% | -16.3%
Cc1cccc(N/N=C/c2c(O)[nH]c(=S)[nH]c2=O)c1 | 23.1% | -24.1% | . | . | 34.6%
Cc1c(C=C2C(=O)NC(=O)NC2=O)c(=O)n(-c2ccccc2)n1C | 18.2% | ? | ? | -14.4% | 2.6%
COc1ccccc1N1C(=O)NC(=O)/C(=C/c2ccc3c(c2)Cc2ccccc2-3)C1=O | 59.6% | 79.4µM* | ? | 50.1µM* | -2.8%
CCOc1ccc(C(=O)Nc2ccc3nc(SCCOc4ccccc4)sc3c2)cc1 | 35.5% | -1.0% | 2.2%[59 µM] | ? | 3.8%
Cc1cc(C)cc(N2C(=O)NC(=O)/C(=C/c3cccn3-c3ccc(Cl)cc3)C2=O)c1 | 40.9% | -2.8% | 31.6µM* | -9.7% | -2.7%
CC(C)c1ccccc1OCC(=O)N1CCCN(C)CC1 | 31.1% | -10.6% | 41.3% | -1.6% | 16.5%
CNC(C(=O)c1ccccc1)C(OC)c1ccc(C)cc1 (centres undefined) | 32.3% | -27.7% | 44.7µM* | -1.8% | -11.7%
O=c1[nH]c(=O)n([C@H]2C[C@@H](O)[C@@H](CO)O2)cc1C=CBr | . | . | 40.5%[59 µM] | . | .
CC(N)Cc1ccccc1Sc1ccc(O)cc1 (centres undefined) | . | . | 35.5µM* | -5.0%[57.1 µM] | .
O=C(/C=C/c1c[nH]c2ccccc12)c1c(O)n(CCc2ccccc2)c(=O)[nH]c1=O | 19.5% | -14.9% | ? | -22.2% | -12.0%
CCOc1ccccc1CN(CCc1ccc2c(c1)OCO2)Cc1ccc(CC)cc1 | ? | 5.01µM* | ? | 39.8µM* | -16.2%
Cc1nn(Cc2ccccc2)c(C)c1C=C1C(=O)NC(=S)NC1=O | -25.8% | 89.1µM* | 8.91µM* | -6.9% | -5.7%
COC(=O)C1=C(c2ccc(S(C)(=O)=O)cc2)C[C@@H]2CC[C@H]1N2C(=O)NCc1ccc(C(F)(F)F)cc1 | 24.6% | -15.1% | . | . | 3.2%
CC(O)CN1CCN(CC(=O)[O-])CCN(CC(=O)[O-])CCN(CC(=O)[O-])CC1.[Gd+3] (centres undefined) | . | . | . | . | -0.1%
CNC(C(=O)c1ccccc1)C(OC(C)C)c1ccc(Cl)cc1 (centres undefined) | 29.1% | -12.6% | 1.4%[12.7 µM] | -16.4% | 7.8%
COc1ccccc1CN1CCCC(C(=O)c2ccccc2SC)C1 (centres undefined) | 15.1% | -26.3% | . | -16.7% | -19.6%
CCN(C[C@H]1N[C@@](CC)(C(=O)OC)[C@H]2C(=O)N(Cc3ccccc3)C(=O)[C@@H]12)S(=O)(=O)c1ccc(C)cc1 | 48.6% | -16.4% | . | . | 1.2%
c1ccc(N2CCC3(CCNCC3)CC2)cc1 | . | . | -3.2%[12.7 µM] | . | .
